Reference: the supplement of paper PMC6555819

What was measured:
Test in all cases: PBM binding z-score (relative to random genomic background probes); higher = stronger binding; sequences stand for … in GC…GCGATTGACAGCGTAGAATGAAGG
[1] = tested on: PPARg:RXRa DBDmut IVT, anti-RXR (DBD mutation: RXRa K156A/R161A, NR concentration 270 nM, RXRa partner concentration 90 nM)
In short: (§1)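 For binding z-scores, the reference was random background probes on custom Agilent 4×180K protein-binding microarrays. These arrays were incubated 1 h with ligand-free nuclear receptor dimers in PBS pH 7.4, 2% milk, 0.02% Triton X-100, 1 mM DTT, 0.2 mg/mL BSA and 0.4 mg/ml salmon testes DNA. Fluorescence was scanned after antibody detection of each partner (one per run) and regression-normalized.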

[2] = tested on: PPARg:RXRa IVT, anti-PPARg (NR concentration 270 nM, RXRa partner concentration 90 nM)
In short: as §1

[3] = tested on: PPARg DBDmut:RXRa IVT, anti-PPARg (DBD mutation: PPARg1 K132A/R137A, NR concentration 270 nM, RXRa partner concentration 90 nM)
In short: as §1

[4] = tested on: PPARg DBDmut IVT, anti-PPARg (DBD mutation: PPARg1 K132A/R137A, NR concentration 270 nM)
In short: as §1

[5] = tested on: PPARg homodimer (NR concentration 180 nM)
In short: as §1

[6] = tested on: PXR:RXRa (NR concentration 270 nM, RXRa partner concentration 90 nM)
In short: as §1

[7] = tested on: PXR homodimer (NR concentration 270 nM)
In short: as §1

[8] = tested on: RARa:RXR (NR concentration 270 nM, RXRa partner concentration 90 nM)
In short: as §1

[9] = tested on: RARa homodimer (NR concentration 270 nM)
In short: as §1

[10] = tested on: RARb:RXRa (NR concentration 270 nM, RXRa partner concentration 90 nM)
In short: as §1

[11] = tested on: RARb homodimer (NR concentration 270 nM)
In short: as §1

[12] = tested on: RARg:RXRa (NR concentration 270 nM, RXRa partner concentration 90 nM)
In short: as §1

[13] = tested on: RARg homodimer (NR concentration 270 nM)
In short: as §1

[14] = tested on: RXRa DBDmut IVT, anti-RXR (DBD mutation: RXRa K156A/R161A, NR concentration 90 nM)
In short: as §1

[15] = tested on: RXRa homodimer (NR concentration 180 nM)
In short: as §1

[16] = tested on: THRa:RXRa (NR concentration 90 nM, RXRa partner concentration 90 nM)
In short: as §1

[17] = tested on: THRa homodimer (NR concentration 90 nM)
In short: as §1

[18] = tested on: VDR homodimer (NR concentration 270 nM)
In short: as §1

Row | Sequence | PBM binding z-score [1] | PBM binding z-score [2] | PBM binding z-score [3] | PBM binding z-score [4] | PBM binding z-score [5] | PBM binding z-score [6] | PBM binding z-score [7] | PBM binding z-score [8] | PBM binding z-score [9] | PBM binding z-score [10] | PBM binding z-score [11] | PBM binding z-score [12] | PBM binding z-score [13] | PBM binding z-score [14] | PBM binding z-score [15] | PBM binding z-score [16] | PBM binding z-score [17] | PBM binding z-score [18]
1 | CCGAGTAGGTTATGGCGCATTCAGGCAACGGTGA | 3.17 | 1.71 | -0.391 | -0.415 | 0.648 | -0.289 | -0.0371 | 0.131 | 0.249 | 0.551 | 0.598 | 0.0806 | 0.1 | -0.0161 | 0.365 | 0.169 | 0.321 | -0.2
2 | CCTCGGAGGACAGATGGTCAGAGCTGTCCGCTTT | -0.386 | -0.558 | -1 | -1.4 | 0.238 | -0.384 | -0.503 | -0.309 | -0.685 | 0.479 | 0.0769 | 0.0731 | 0.421 | -0.0448 | -0.625 | -0.175 | -0.332 | -0.436
3 | GCGACTGGGGGATCAGCAGGTTACCATAACTTAA | 0.873 | 2.43 | 3.69 | 4.01 | 0.749 | 1.15 | 0.388 | 1.31 | -0.462 | 0.688 | 0.909 | 0.837 | 0.34 | 0.58 | 1 | 1.67 | 0.806 | 0.0827
4 | CCTCGGAGGACAACAGGAGGGCAGAGCTGCCAGA | -0.405 | -0.306 | -2.18 | -1.69 | -0.00297 | -0.394 | -0.631 | -0.517 | -0.328 | 1.73 | 1.42 | 0.94 | 2.08 | -0.00274 | -0.287 | 0.794 | -0.458 | -0.448
5 | TCATATAGGTAAAAGGAGAAAGTCGGTGTGGTAA | 4.08 | 2.11 | 0.507 | 0.375 | 0.959 | 0.415 | 0.686 | 0.571 | 1.29 | 0.195 | -0.155 | 0.181 | 0.123 | 1.49 | 0.649 | -0.0526 | -0.722 | 0.471
6 | CCTGCTAGGTCAATGGTCAGCGAAAGCAGCTCGC | 4.19 | 4.06 | 0.555 | -0.25 | 1.7 | 0.865 | -0.255 | 1.87 | -0.0474 | 3.71 | 2.63 | 3.65 | 4.18 | 1.73 | 2.11 | 2.32 | 0.558 | -0.0463
7 | CCTACTGGGCCAAGGTCCTTGATCAGTCAAAGCA | 3.51 | 3.4 | -1.28 | -1.15 | -0.287 | -0.74 | -0.766 | -0.787 | -1.65 | 0.256 | 0.00283 | -0.396 | -0.0984 | -1.13 | -0.463 | -0.0193 | -0.503 | -0.774
8 | CCTACTGGGCCAAAAAGCTCATTGATGCCGATAA | 3.38 | 2.11 | -0.849 | -0.936 | -0.703 | -0.847 | -0.417 | -1.01 | -0.487 | -0.356 | -0.842 | -0.596 | -0.419 | -0.369 | -0.638 | -0.815 | -0.619 | -0.487
9 | ATCTCTAGGTAAAGTTCAGTGACAGATCGATAGA | 2.61 | 2.57 | 1.53 | 2.1 | 2.05 | 2.12 | 2.52 | 1.43 | 2.08 | 2.75 | 2.63 | 1.99 | 2.63 | 1.51 | 1.39 | 1.31 | 0.436 | 2.61
10 | TCTTGTAGATCAAGCAGGTAAAGAAAGCCTGAGT | 1.45 | 0.35 | 0.0649 | 0.0829 | 0.161 | 0.0667 | 0.176 | 0.203 | -0.0123 | -0.301 | -0.462 | -0.262 | -0.32 | 0.476 | -0.157 | 0.095 | -0.499 | -0.555
11 | ATATGTAGGTTATCGGTTCATTCAGTTTGCGCAT | 7.25 | 7.09 | 4.06 | 4.75 | 2.66 | 3.48 | 11.4 | 1.73 | 1.25 | 1.32 | 1.17 | 1.39 | 0.882 | 2.4 | 1.66 | 1.27 | 1.08 | 5.79
12 | TCCTGTAGATCAAAGGTTAAGAAAGCCGAAGCCT | 1.82 | 3.04 | -0.37 | 0.441 | 1.34 | 1.72 | -0.679 | 2.85 | -0.272 | 1.78 | 1.39 | 1.89 | 0.87 | 0.61 | 3.17 | 1.24 | -0.54 | -0.182
13 | GCCACTGGGGCAAAGCAGGTTACCATAAGGTTGG | 5.67 | 5.29 | 0.444 | -0.613 | 0.322 | 0.224 | -0.707 | 1.06 | -0.774 | 1.01 | 1.08 | 0.357 | 0.651 | -0.861 | 0.287 | 2.79 | -0.169 | -0.617
14 | GATACAGGGTCAAGGGCAGAGTACGCGTATTGAT | 2.9 | 4.2 | 0.998 | 0.413 | 2.15 | 4.01 | 0.827 | 4.22 | 0.496 | 4.77 | 3.91 | 5.63 | 5.26 | 2.38 | 6.19 | 3.7 | 1.49 | 3.28
15 | GTAACAAGGTGAATAGGTCGTTGATGAGTAGGCG | 3.26 | 3.65 | 0.827 | 0.585 | 1.61 | 1.02 | 0.451 | 2.04 | 0.797 | 2.06 | 1.9 | 2.74 | 1.68 | 0.149 | 2.29 | 2.06 | 0.594 | 0.415
